PubChem BioAssay (Tox21)
Several values for one entry are separate records, joined by “and”; a condition that tells them apart may be missing. Equal entries are not always repeated. Records with an inconclusive call do not appear. Unmarked numbers belong to inactive results. Activity calls are given as the source filed them. Calls follow the shape of the dose curve; as a rule, active = well fitted cell-killing curve with a large enough effect in the repeat runs; inconclusive = weak or mixed curves; inactive = flat fitted curve, though single readings scatter.

Experiment: qHTS assay to identify small molecule antagonists of the estrogen related receptor (ERR) signaling pathway from Tox21 library - cell viability counter screen (AID 1224834); also: nearly all actives have a fitted effect of over 30% in size
Settings: ERR reporter cells viability, CellTiter-Fluor, 17.5 h; series mostly up to 92.4 µM
Text: National Center for Advancing Translational Sciences [NCATS]
NIH Chemical Genomics Center [NCGC]
U.S. Environmental Protection Agency [EPA]
National Institutes of Environmental Health Sciences [NIEHS]
National Toxicology Program [NTP]
U.S. Food and Drug Administration [FDA]
Estrogen related receptors (ERRs), the first orphan nuclear receptors discovered, play an important role in the control of cellular energy metabolism. ERRs are required for high-energy production in response to the environmental challenges. ERR-alpha was also identified as an adverse marker for breast cancer progression; ERR-alpha-positive tumors have a poor prognosis. To screen and to identify environmental compounds that perturb the ERR signaling pathways could provide valuable information for potential therapeutic or preventive measures in the treatment of metabolic disease. To differentiate true ERR antagonists or agonist from cytotoxic substances, the assay is multiplexed with cell viability assay.
Tox21 Assay Protocol Summary:
The ERR cells were dispensed at 2,000 cells/5 ul/well in 1536-well white plates using a Multidrop dispenser. After the assay plates were incubated at a 37 C/5% CO2 incubator for 6 hours, 23 nL of compounds dissolved in DMSO, positive and negative controls or DMSO only was transferred to the assay plate by a pin tool. The plates were incubated at 37 C for 17.5 hours. 1 ul/well of CellTiter-Fluor reagent was added into the assay plates using a Flying Reagent Dispenser. After 30-minute incubation at 37 C/5% CO2, the fluorescence intensity in the plates was measured using a ViewLux plate reader.
% is scaled to controls: 0 for no effect and ±100 for the full control effect; potency is read from the fitted curve at half-maximal effect.

SMILES	Potency	viability change, negative = cytotoxic
CCc1cc(Cc2cc(CC)cc(C(C)(C)C)c2O)c(O)c(C(C)(C)C)c1	54.5 µM (active)	–
Cc1cc(O)c(C(C)(C)C)cc1Sc1cc(C(C)(C)C)c(O)cc1C	30.6 µM (active)	–
C[n+]1ccn(Cc2ccccc2)c1	inactive	–
O=c1[nH]sc2ccccc12	61.1 µM (active)	–
COc1ccc(CN2CCN(C(c3ccc(F)cc3)c3ccc(F)cc3)CC2)c(OC)c1OC	13.3 µM (active)	–
Cc1cc(CCN2CCN(c3nsc4ccccc34)CC2)cc2c1NC(=O)CC2(C)C	30.6 µM (active)	–
CN(C)CCCOC1(Cc2ccccc2)CCCCCC1	inactive	–
NNc1nc(-c2ccc([N+](=O)[O-])cc2)cs1	6.86 µM (active)	–
O=C(Nc1cccc(Cl)c1)OCC#CCCl	54.5 µM (active)	–
CCN(CC)CCCC(C)Nc1c2ccc(Cl)cc2nc2ccc(OC)cc12 (stereo not given)	5.96 µM (active)	–
Cc1cccc2c1cc1ccc3cccc4ccc2c1c34	inactive	–
CN(C)[C@@H]1C(=O)C(C(N)=O)=C(O)[C@@]2(O)C(=O)C3=C(O)c4c(O)ccc(Cl)c4[C@@H](O)[C@H]3C[C@@H]12	inactive	–
CC(C)(C)CC(C)(C)c1ccc(O)c(Cc2ccc(Cl)cc2Cl)c1	23.7 µM (active)	–
CCCCCCCCCOC(=O)c1ccc(O)cc1	53.7 µM (active)	–
ON=C1CCCC1	25.2 µM (active)	–
C=C(C)C(=O)OCC(O)COc1ccc(C(C)(C)c2ccc(OCC(O)COC(=O)C(=C)C)cc2)cc1 (stereo not given)	48.6 µM (active)	–
COC(=O)C1=C(C)NC(C)=C(C(=O)OCCc2ccc(N3CCN(C(c4ccccc4)c4ccccc4)CC3)cc2)C1c1cccc([N+](=O)[O-])c1 (stereo not given)	inactive	–
C=CC(=O)OCC(CO)(COC(=O)C=C)COC(=O)C=C	6.88 µM (active) and 13.7 µM (active)	–
CC1=NC(C)OC1C (stereo not given)	inactive	–
CCCC/C=C/CCCCO	inactive	–

SMILES	Potency	viability change, negative = cytotoxic
CCN(CC)CCNC(=O)c1c(C)[nH]c(/C=C2\C(=O)Nc3ccc(F)cc32)c1C	10.6 µM (active)	–
O=C1C=CC(=O)N1c1ccc(Cc2ccc(N3C(=O)C=CC3=O)cc2)cc1	30.6 µM (active)	–
C/C=C1/C(=O)C[C@H]2[C@@H]3CCC4=CC(=O)CC[C@]4(C)[C@H]3CC[C@]12C	60.9 µM (active)	–
O=C(OC[C@H]1O[C@@H](OC(=O)c2cc(O)c(O)c(OC(=O)c3cc(O)c(O)c(O)c3)c2)[C@H](OC(=O)c2cc(O)c(O)c(OC(=O)c3cc(O)c(O)c(O)c3)c2)[C@@H](OC(=O)c2cc(O)c(O)c(OC(=O)c3cc(O)c(O)c(O)c3)c2)[C@@H]1OC(=O)c1cc(O)c(O)c(OC(=O)c2cc(O)c(O)c(O)c2)c1)c1cc(O)c(O)c(OC(=O)c2cc(O)c(O)c(O)c2)c1	16.5 µM (active)	–
CCCN(CCC)c1c([N+](=O)[O-])cc(C(F)(F)F)c(N)c1[N+](=O)[O-]	48.4 µM (active)	–
CC(NN)c1ccccc1 (stereo not given)	–	6.9% [at 19 µM]
CC(C)(C)c1ccc(C(=O)O)cc1	inactive	–
COc1ccc(C(=O)/C(Br)=C\C(=O)O)cc1	54.5 µM (active)	–
CCCCCCCCCCn1cc[n+](CCCCCCCCCC)c1C	27.3 µM (active)	–
Cc1cc(O)c(C(C)(C)C)cc1C(C)(C)C	54.5 µM (active)	–
NC(=O)CC[C@@H]1NC(=O)[C@H](Cc2ccccc2)NC(=O)[C@H](Cc2ccc(O)cc2)NC(=O)CCSSC[C@@H](C(=O)N2CCC[C@H]2C(=O)N[C@@H](CCCN=C(N)N)C(=O)NCC(N)=O)NC(=O)[C@H](CC(N)=O)NC1=O	inactive	–
OCCN1CCN(CC/C=C2/c3ccccc3Sc3ccc(C(F)(F)F)cc32)CC1	29.8 µM (active)	–
Clc1ccc2nsnc2c1NC1=NCCN1	inactive	–
CCC(N)(CO)CO	inactive	–
OC1(c2ccc(Cl)c(C(F)(F)F)c2)CCN(CCCC(c2ccc(F)cc2)c2ccc(F)cc2)CC1	21.1 µM (active)	–
CCC(C)(C)C1CCCCC1OC(C)=O (stereo not given)	inactive	–
[O-][n+]1ccccc1SSc1cccc[n+]1[O-]	0.366 µM (active)	–
Clc1ccc2n[nH]nc2c1	inactive	–
O=c1[nH]sc2cc(Cl)ccc12	inactive	–
CC(=O)N1CCN(c2ccc(OC[C@H]3CO[C@](Cn4ccnc4)(c4ccc(Cl)cc4Cl)O3)cc2)CC1	27.3 µM (active)	–
